The results in this text go back to PubChem BioAssay (NCI).

About 83,000 compounds went through this panel and 20% of them were active in at least one assay; those are over-represented in the sample as a whole.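 For each line, cells grew in 96-well plates with the test compound present at a single concentration for 48 hours.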 Unmarked numbers belong to inactive results. Activity calls are given as the source filed them. How the source made its calls: active means growth percent below 10; inactive means the rest.

Test systems include T-47D breast; BT-549 breast; MDA-MB-435 melanoma; SW-620 colon; MCF7 breast; HCT-116 colon; HCC-2998 colon; KM12 colon.
Assay in all cases: NCI-60 one-dose screen, 48 h (100 = growth as untreated, 0 = no growth, -100 = all killed)
Conditions in all cases: 10 µM unless noted

As to `COc1cc(C2CC(c3ccc(Nc4ccnc5cc(Cl)ccc45)cc3)=NN2C=O)cc(OC)c1OC` (stereo not drawn), the growth with T-47D breast was 83.2%; in the assay with BT-549 breast, 37%; in the assay on MDA-MB-435 melanoma, 30.5%; with SW-620 colon, 84%; in the assay on MCF7 breast, 46.3%; in the assay on HCT-116 colon, 13.5%.
Consider `CN(C)CCCn1c(=O)c2ccccc2c2ccccc21`, for which the growth with T-47D breast was 87.9%; in the assay with BT-549 breast, 103%; with MDA-MB-435 melanoma it was 89%; with SW-620 colon, 42.8%; in the assay with MCF7 breast it was 58.4%; in the assay with HCT-116 colon it was 26.5%. Further, the growth in the assay on HCC-2998 colon is 68.2%.
In the case of `COc1ccc(-c2nc(SCCC(C)C)nc(N/N=C\c3cccc([N+](=O)[O-])c3)c2C#N)cc1`, the growth with T-47D breast is 27.5%; in the assay with BT-549 breast it was 63.2%; with MDA-MB-435 melanoma, 56.3%; in the assay with SW-620 colon, 15.5%; in the assay with MCF7 breast, 35.6%; in the assay on HCT-116 colon it was 23.5%. In the assay with HCC-2998 colon, the growth was 52%.
With `Cc1nn(-c2ccccc2)c(Oc2ccc(Cl)cc2)c1/C=N\N=c1/sc2ccccc2n1C`, the growth with T-47D breast was 66.4%; in the assay with BT-549 breast it was 84.1%; in the assay on MDA-MB-435 melanoma it was 97.2%; in the assay with SW-620 colon, 77.8%; in the assay with MCF7 breast, 85%; in the assay with HCT-116 colon, 73.2%. Further, in the assay with HCC-2998 colon, the growth was 103%.
`COc1ccc2cc(-c3cc(OC)c(OC)c(OC)c3)c(=O)oc2c1`: the growth was 56.5% with T-47D breast; 50.1% with BT-549 breast; 7.5% (active) with MDA-MB-435 melanoma; 44.3% with SW-620 colon; 37.5% with MCF7 breast; 46.9% in the assay on HCT-116 colon. Also, the growth was 86.6% with HCC-2998 colon and 65.8% in the assay on KM12 colon.
As for `Cc1cc(/C=C\c2ccc3ccccc3[n+]2C)c(O)c2ncccc12`, the growth is 18% in the assay with T-47D breast; -19.4% (active) in the assay with BT-549 breast; 6.21% (active) in the assay on MDA-MB-435 melanoma; 15.1% with SW-620 colon; 5.19% (active) in the assay with MCF7 breast; -8.95% (active) in the assay with HCT-116 colon. Further, the growth in the assay on HCC-2998 colon was -3.25% (active).
As to `COc1ccc2c(c1)O/C(=C\c1cccc(OCC(=O)Nc3nc(C)c(C)s3)c1)C2=O`, the growth was 75.7% in the assay on T-47D breast; -81.9% (active) in the assay on BT-549 breast; 80% in the assay on MDA-MB-435 melanoma; -39% (active) in the assay on SW-620 colon; 93.8% with MCF7 breast; 66.6% with HCT-116 colon.
Regarding `c1ccc2cc3nc4cc5ccccc5cc4nc3cc2c1`, the growth with T-47D breast is 94.3%; with BT-549 breast, 105%; in the assay with MDA-MB-435 melanoma, 119%; with SW-620 colon, 84.1%; in the assay on MCF7 breast, 81.9%; in the assay on HCT-116 colon it was 72.3%. In addition, the growth in the assay on HCC-2998 colon is 96.4%.
Regarding `CCOc1ccccc1-n1c(CN2CCN(C(=O)COc3ccc(CNCCCCCCN4C5CCCC4CC(OC(=O)Nc4cc(C)ccc4OC)C5)cc3)CC2)nc2ccccc2c1=O` (stereo not drawn), the growth is -66.8% (active) in the assay with T-47D breast; -90.8% (active) in the assay with BT-549 breast; -97% (active) with MDA-MB-435 melanoma; -86.8% (active) in the assay on SW-620 colon; -78.3% (active) in the assay on MCF7 breast; -91.5% (active) in the assay on HCT-116 colon. For the same compound, in the assay with HCC-2998 colon, the growth was -87.7% (active).
As to `c1coc(-c2c3ccc(=[N+]4CCCCC4)cc-3oc3cc(N4CCCCC4)ccc23)c1`, the growth with T-47D breast was -50.4% (active); in the assay on BT-549 breast it was -82.8% (active); in the assay with MDA-MB-435 melanoma, -68.1% (active); in the assay with SW-620 colon, -80% (active); in the assay on MCF7 breast, -69.7% (active); in the assay with HCT-116 colon, -95.2% (active). Also, in the assay with HCC-2998 colon, the growth was -96.5% (active).
Take `O=C1/C(=C/c2ccc(F)cc2)C=C(c2ccccc2)N1CCc1ccccc1`: the growth is 52.1% in the assay with T-47D breast; 79.3% in the assay on BT-549 breast; 65.4% in the assay on MDA-MB-435 melanoma; 70% with SW-620 colon; 50.4% with MCF7 breast; 29.4% in the assay on HCT-116 colon. Also, the growth with HCC-2998 colon was 85%.
For the compound `COc1cc(CCC[P+](c2ccccc2)(c2ccccc2)c2ccccc2)cc2c1OCO2`, the growth with T-47D breast is 11.5%; in the assay on BT-549 breast, 23.3%; with MDA-MB-435 melanoma, 3.36% (active); with SW-620 colon it was 37.6%; with MCF7 breast it was 18.2%; with HCT-116 colon, 22.8%. The growth in the assay with HCC-2998 colon was 24.3%.
Regarding `COc1ccc(Nc2nnc(SCc3ccccc3F)s2)cc1`, the growth is 85.8% with T-47D breast; 118% in the assay on BT-549 breast; 99% in the assay on MDA-MB-435 melanoma; 109% in the assay on SW-620 colon; 90.6% in the assay with MCF7 breast; 103% with HCT-116 colon. Also, the growth with HCC-2998 colon was 106%.
As for `COc1ccc(-c2csc(C3=C(O)CN(CCCN4CCCC4=O)C3=N)n2)cc1OC`, the growth was 86.5% with T-47D breast; 100% with BT-549 breast; 116% with MDA-MB-435 melanoma; 103% in the assay on SW-620 colon; 109% in the assay with MCF7 breast; 88.7% with HCT-116 colon. The growth in the assay with HCC-2998 colon is 98.3%.
`O=C1/C(=C\c2cccnc2)SC(=S)N1CCc1ccc(O)cc1`: the growth in the assay with T-47D breast was 37.6%; in the assay with BT-549 breast it was 72.2%; with MDA-MB-435 melanoma it was 22.4%; in the assay on SW-620 colon, 44.4%; in the assay on MCF7 breast, 30.3%; in the assay with HCT-116 colon, 15%. For the same compound, the growth in the assay with HCC-2998 colon was 72.1%.
Regarding `COc1ccccc1NC(=O)N/C(N)=N/c1nc2ccccc2s1`, the growth was 52.2% in the assay on T-47D breast; 50.8% in the assay with BT-549 breast; -18.6% (active) in the assay on MDA-MB-435 melanoma; 25.6% in the assay with SW-620 colon; 20.3% with MCF7 breast; 13.4% in the assay with HCT-116 colon. In addition, the growth with HCC-2998 colon was 28.6%.
Take `Cn1ccc2c(c1=O)C(=O)c1nccc3c1c-2nc1ccccc13`: the growth with T-47D breast is 84.9%; in the assay on BT-549 breast, 87.4%; in the assay on MDA-MB-435 melanoma, 76.4%; in the assay with SW-620 colon, -76.3% (active); with MCF7 breast it was -59.1% (active); with HCT-116 colon it was -94.3% (active). The growth in the assay on HCC-2998 colon was -96.2% (active).
